Consider 38 molecules from the supplement of paper PMC9177965.

Structures are written as SMILES.

The subject of the test is HT29 sg-Ctrl (RNF43 wildtype). The test can be described thus: cell viability activity relative to DMSO (negative = inhibition); higher = more viable cells (less growth inhibition). As to conditions: 5 µM; 96 h. As for the experimental part:
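Broad Repurposing Library primary screen at a single dose of 5 uM. HT29 sg-Ctrl and HT29 RNF43 G659fs CRISPR-edited isogenic cells were seeded at 2500 cells/well in 384-well plates in duplicate and treated for 96 h. Viability was read by CellTiter-Glo and reported as % activity relative to DMSO, with MG132 as the positive control (negative = growth inhibition).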
In the case of `O=C(Nc1cc(C(F)(F)F)cc(C(F)(F)F)c1)c1cc(Cl)ccc1O`, the cell viability activity is -90.9%.
Regarding `COc1cc(N2CCC(N3CCN(C)CC3)CC2)ccc1Nc1ncc(Cl)c(Nc2ccccc2S(=O)(=O)C(C)C)n1`, the cell viability activity is -66.5%.
Take `Cc1cnc(Nc2ccc(N3CCN(C)CC3)cc2)nc1Nc1cccc(S(=O)(=O)NC(C)(C)C)c1`: the cell viability activity is -89.4%.
As to `CNc1nc(-c2ccc3c(N)n[nH]c3c2)cc(N2C[C@@H](C(=O)NC3CCCCC3)CC[C@H]2C)n1`, the cell viability activity was -23%.
In the case of `CNC(=O)c1c(F)cccc1Nc1nc(Nc2cc3c(cc2OC)CCN3C(=O)CN(C)C)nc2[nH]ccc12`, the cell viability activity is -35%.
Regarding `COC(=O)C1=C(C)NC(C)=C(C(=O)OC2CCCN(Cc3ccccc3)C2)C1c1cccc([N+](=O)[O-])c1` (stereo not drawn), the cell viability activity is -85.6%.
For `CCN(CC)CCOc1ccc(Nc2ncc3cc(-c4c(Cl)cccc4Cl)c(=O)n(C)c3n2)cc1`, the cell viability activity is -80.3%.
Turning to `COc1cc(C(=O)N2CCC(N3CCN(C)CC3)CC2)ccc1Nc1ncc2c(n1)N(C)c1ccccc1C(=O)N2C`, the cell viability activity is -57.3%.
For the molecule `Cc1cccc(/C=N/Nc2cc(N3CCOCC3)nc(OCCc3ccccn3)n2)c1`, the cell viability activity was -62.4%.
Under `CN(C)/N=N/c1[nH]cnc1C(N)=O` stands -26.5%.
Regarding `CCCC[C@H](NC(C)=O)C(=O)N[C@H]1CC(=O)NCCCC[C@@H](C(=O)O)NC(=O)[C@H](Cc2c[nH]c3ccccc23)NC(=O)[C@H](CCCNC(=N)N)NC(=O)[C@@H](Cc2ccccc2)NC(=O)[C@H](Cc2c[nH]cn2)NC1=O`, the cell viability activity is -7.64%.
For the molecule `COc1cc(N2CCC(N3CCN(C)CC3)CC2)ccc1Nc1ncnc(Nc2ccccc2S(=O)(=O)C(C)C)n1`, the cell viability activity was -27.7%.
Turning to `O=C(Nc1c[nH]nc1-c1nc2ccc(CN3CCOCC3)cc2[nH]1)NC1CC1`, the cell viability activity was -71.2%.
For the molecule `COc1cc(OCc2cccc(-c3ccccc3)c2C)cc(OC)c1CN1CCCC[C@H]1C(=O)O`, the cell viability activity was -3.46%.
For the molecule `O=[N+]([O-])c1ccc2c(c1)S(=O)(=O)C=C2`, the cell viability activity was -91%.
Take `O=C(c1ccc(-c2ccc(Cl)cc2)o1)N(Cc1ccccn1)c1ccc(N2CCNCC2)cc1`: the cell viability activity was -21.3%.
Consider `N#CC1(c2ccc(NC(=O)c3cccnc3NCc3ccncc3)cc2)CCCC1`, for which the cell viability activity is -22.7%.
`Nc1nc(Cl)nc2c1ncn2[C@@H]1O[C@H](CO)[C@@H](O)[C@@H]1F`: the cell viability activity was -63.4%.
Under `O=C(/C=C/c1ccc2ccccc2n1)c1ccncc1` stands -54%.
For `COC(=O)C1=C(C)NC(C)=C(C(=O)OCCCN2CCC(c3ccccc3)(c3ccccc3)CC2)[C@@H]1c1cccc([N+](=O)[O-])c1`, the cell viability activity was -91.4%.
For the molecule `CC(=O)N1CCN(CCOc2ccc(C3CCN(C4=Nn5c(nnc5C(F)(F)F)CC4)CC3)cc2)CC1`, the cell viability activity is -33.7%.
On to `CCCCc1oc2ccccc2c1C(=O)c1cc(I)c(OCCN(CC)CC)c(I)c1`, for which the cell viability activity was -98.9%.
For the molecule `Cc1cc(Nc2nc(N[C@@H](C)c3ccc(F)cc3)c(C#N)cc2F)n[nH]1`, the cell viability activity was -56.7%.
For the molecule `O=[N+]([O-])c1ccccc1S(=O)(=O)NCC1CCC(CNCC2CCc3ccccc3C2)CC1` (stereo not drawn), the cell viability activity was -61.4%.
For `CSc1ccccc1Nc1nc(N2CCNCC2)nc2c(NCC3CC3)ncnc12`, the cell viability activity was -94.6%.
Turning to `CC(C)[C@H]1c2ccc(F)cc2CC[C@@]1(CCN(C)CCCc1nc2ccccc2[nH]1)OC(=O)C1CC1`, the cell viability activity is -90.4%.
As to `Cc1cc(OCc2nnc(SC3CCCC3)n2-c2cccnc2)ccc1-c1ccc(S(C)(=O)=O)cc1`, the cell viability activity was -74.8%.
On to `Nc1nc(=S)c2ncn([C@@H]3O[C@H](CO)[C@@H](O)[C@H]3O)c2[nH]1`, for which the cell viability activity was -76.6%.
Consider `CCCCC(CC)CNC(=N)NC(=N)NCCCCCCNC(=N)NC(=N)NCC(CC)CCCC` (stereo not drawn), for which the cell viability activity was -88.4%.
With `Nc1ncnc2c1c(-c1cccc(OCc3ccccc3)c1)cn2C1CC(CN2CCCC2)C1` (stereo not drawn), the cell viability activity was -56.6%.
For `COc1cc(F)c(F)c(Nc2ccc(I)cc2F)c1NS(=O)(=O)C1(C[C@H](O)CO)CC1`, the cell viability activity was -78.3%.
Under `CC[C@H](CO)Nc1nc(NCc2ccc(-c3ccccn3)cc2)c2ncn(C(C)C)c2n1` stands -92.1%; under `COc1ccc(NC(=O)c2ccc(-c3ccc(-c4noc(C)n4)cc3C)cc2)cc1OCCN(C)C`, -90.6%; under `CCOc1ccccc1OC(c1ccccc1)C1CNCCO1` (stereo not drawn), -58.7%.
For `COc1cc(NC(C)CCCN)c2ncccc2c1` (stereo not drawn), the cell viability activity was -22.4%.
Regarding `Cn1nccc1Nc1nccc(-c2ccn([C@H](CO)c3ccc(Cl)c(F)c3)c(=O)c2)n1`, the cell viability activity was -52.1%.
In the case of `Cc1ccc(C(=O)Nc2ccc(CN3CCN(C)CC3)c(C(F)(F)F)c2)cc1C#Cc1cnc2[nH]ncc2c1`, the cell viability activity was -94%.
Turning to `Cc1cc(NC(=O)NCCN2CCC(O)(Cc3ccccc3)CC2)c2ccccc2n1`, the cell viability activity was -24.3%.
